This is part of a sample that, as a whole, favours compounds with a hit. Of some 83,000 tested, about 20% had one in any assay.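 Percent growth is the endpoint: 0 to 100 indicates growth inhibition (40 means 60% inhibition), 0 means no net growth, and negative values indicate cell death.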 The source made the active and inactive calls. Rule for the calls: active = growth percent below 10; inactive = the rest.
What was measured:
Assay in all cases: NCI-60 one-dose screen, 48 h (100 = growth as untreated, 0 = no growth, -100 = all killed)
Details in all cases: 10 µM unless noted
[1] = test system: SR leukemia
[2] = test system: RPMI-8226 leukemia
[3] = test system: OVCAR-8 ovarian
[4] = test system: OVCAR-5 ovarian
[5] = test system: OVCAR-4 ovarian
[6] = test system: SK-OV-3 ovarian
[7] = test system: IGROV1 ovarian
[8] = test system: OVCAR-3 ovarian
[9] = test system: HS 578T breast
[10] = test system: NCI/ADR-RES ovarian

SMILES | growth [1] | growth [2] | growth [3] | growth [4] | growth [5] | growth [6] | growth [7] | growth [8] | growth [9] | growth [10]
O=C(CN1CCN(c2cc3c(cc2F)c(=O)c(C(=O)O)cn3C2CC2)CC1)N/N=C/c1ccco1 | 92.9% (inactive) | 101% (inactive) | 98.2% (inactive) | 85.1% (inactive) | 105% (inactive) | 88.8% (inactive) | 101% (inactive) | 107% (inactive) | 95.5% (inactive) | 103% (inactive)
COc1cccc(/C=N/NC(=O)c2ccccc2N2CCCC2)c1O | 77.4% (inactive) | -1.83% (active) | 54.9% (inactive) | 57.9% (inactive) | 18% (inactive) | 63.6% (inactive) | -24.3% (active) | -4.45% (active) | 87.3% (inactive) | 13.6% (inactive)
COc1ccc(/C=C/C(c2cc(OC)c(OC)c(OC)c2)n2cncn2)cc1 (stereo not given) | 18.9% (inactive) | 50.8% (inactive) | 52.2% (inactive) | 90.2% (inactive) | 96.8% (inactive) | 35.5% (inactive) | 64.6% (inactive) | 9.06% (active) | 51.2% (inactive) | 36.3% (inactive)
CC(=C(c1ccc(OCCN2CCCCC2)cc1)c1ccc(OCCN2CCCCC2)cc1)c1ccc(Cl)cc1 | -60.3% (active) | -61.7% (active) | -77.4% (active) | -92.5% (active) | -88.8% (active) | -91.1% (active) | -83% (active) | -91.4% (active) | -72.4% (active) | -90.8% (active)
COc1cccc(CCNc2ncnc3c2ncn3Cc2nnc3c4ccccc4c(Cl)nn23)c1 | 33.5% (inactive) | 48.8% (inactive) | 40.3% (inactive) | 102% (inactive) | 57.5% (inactive) | 3.23% (active) | 40% (inactive) | 64% (inactive) | 40.8% (inactive) | 40.7% (inactive)
Cc1nn(-c2cc(NC3CCC(O)CC3)c3c(=O)[nH]c(CCC(F)(F)F)cc3c2)c2c1C(=O)CC(C)(C)C2 (stereo not given) | 25.9% (inactive) | 40.7% (inactive) | 52.1% (inactive) | 85.3% (inactive) | 66.8% (inactive) | 36.3% (inactive) | 55.2% (inactive) | 70% (inactive) | 34.4% (inactive) | 72% (inactive)
O=C(/C=C(O)/C=C/c1cccc2[nH]ccc12)/C=C/c1cccc2[nH]ccc12 | 10.3% (inactive) | 2.9% (active) | 72.6% (inactive) | 99.7% (inactive) | 91.7% (inactive) | 85.6% (inactive) | 70.3% (inactive) | 103% (inactive) | 91% (inactive) | 87.6% (inactive)
CCc1ccc(CCC(=O)Nc2ncc(Cc3ccccc3)s2)o1 | 22.6% (inactive) | 29.4% (inactive) | 28.4% (inactive) | 38.9% (inactive) | 61.5% (inactive) | 34.4% (inactive) | 35.6% (inactive) | -11.2% (active) | 9.99% (active) | 12.7% (inactive)
CC[C@]12C=CCN3CC[C@@]4(c5ccc(OC)cc5N(C)[C@H]4[C@@](O)(C(=O)OC)[C@@H]1OC(=O)CCC[P+](c1ccccc1)(c1ccccc1)c1ccccc1)[C@@H]32 | 9.57% (active) | -12.6% (active) | 3.13% (active) | 21.4% (inactive) | -3.58% (active) | -21% (active) | -0.0574% (active) | -2.49% (active) | 25.5% (inactive) | 100% (inactive)
CCOc1c(OC)cc2c(c1O)C(=O)N[C@@H]1[C@@H](O)[C@@H](O)[C@H](O)C[C@@H]21 | 89.2% (inactive) | 103% (inactive) | 101% (inactive) | 98.7% (inactive) | 107% (inactive) | 98.1% (inactive) | 102% (inactive) | 102% (inactive) | 100% (inactive) | 110% (inactive)
O=C(Cc1cccc(OC(F)(F)F)c1)Nc1ccc(CCCCc2nnc(NC(=O)Cc3ccccn3)s2)nn1 | 41.3% (inactive) | 6.13% (active) | 65% (inactive) | 86.7% (inactive) | 76.3% (inactive) | 75.1% (inactive) | 78.9% (inactive) | 87.3% (inactive) | 79.3% (inactive) | 85.6% (inactive)
Cn1cc(-c2csc(-c3c[nH]c4ccc(F)cc34)n2)c2ccnc(Cl)c21 | 44.4% (inactive) | 52.9% (inactive) | 80.5% (inactive) | 127% (inactive) | 47.2% (inactive) | 74.3% (inactive) | 70.5% (inactive) | 73.4% (inactive) | 74.3% (inactive) | 71.4% (inactive)
CCn1c(-c2cc3c([nH]c4ccccc43)c(-c3cccc(O)c3)n2)n[nH]c1=S | -3.76% (active) | 19.3% (inactive) | 40.8% (inactive) | 98.1% (inactive) | 54.8% (inactive) | 55.8% (inactive) | 53.7% (inactive) | 28.9% (inactive) | 28.1% (inactive) | 64.8% (inactive)
CC(C)(C)n1cc(-c2ccnc(NCCCNS(=O)(=O)c3ccc(C(F)(F)F)cc3)c2)c(-c2cccc(F)c2)n1 | 25.2% (inactive) | 55.9% (inactive) | 83.1% (inactive) | 85.4% (inactive) | 99.7% (inactive) | 94.2% (inactive) | 84.1% (inactive) | 95% (inactive) | 95% (inactive) | 76.5% (inactive)
O=C(Nc1ccccc1N1CCCC1=O)c1oc2ccc(F)cc2c1-c1cnn(-c2ccccc2)c1 | 61.6% [50 µM] (inactive) | 32.3% [50 µM] (inactive) | 20.5% [50 µM] (inactive) | 87.8% [50 µM] (inactive) | 57.6% [50 µM] (inactive) | 56.5% [50 µM] (inactive) | 65.7% [50 µM] (inactive) | 72.4% [50 µM] (inactive) | 41.4% [50 µM] (inactive) | 40.4% [50 µM] (inactive)
